Results published in the supplement of paper PMC7411054.

Experiments:
Assay in all cases: phenotypically active (imaging signature differs from DMSO and reproducible) at any of 0.3-9 uM (binary (1 = active, 0 = inactive)); higher = active
Conditions in all cases: treatment time: 24 h
A549-ACTB-RAB5A = tested on: A549-ACTB-RAB5A
In short: (§1)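 Fifteen reporter lines derived from A549, HepG2 and WPMY1 cells by gene editing, carrying BFP for segmentation plus GFP and RFP/FusionRed markers, were exposed to 0.3, 1, 3 or 9 µM for 24 h in four wells each and imaged live. Live-cell features from each well were normalised to solvent control wells. A well set counted as deviating when ≥3 of 4 wells lay beyond the 95th percentile of control Euclidean distances, and as reproducible when the median replicate Pearson correlation exceeded the 95th percentile of non-replicates. Phenotypic activity was assigned only when both criteria were met.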

A549-CANX-COX4 = tested on: A549-CANX-COX4
In short: as §1

A549-GM130-SQSTM1 = tested on: A549-GM130-SQSTM1
In short: as §1

A549-TP53BP1-CLTA = tested on: A549-TP53BP1-CLTA
In short: as §1

A549-TUBA1B-RELA = tested on: A549-TUBA1B-RELA
In short: as §1

HepG2-ACTB-RAB5A = tested on: HepG2-ACTB-RAB5A
In short: as §1

HepG2-CANX-COX4 = tested on: HepG2-CANX-COX4
In short: as §1

HepG2-GM130-SQSTM1 = tested on: HepG2-GM130-SQSTM1
In short: as §1

HepG2-TP53BP1-CLTA = tested on: HepG2-TP53BP1-CLTA
In short: as §1

HepG2-TUBA1B-RELA = tested on: HepG2-TUBA1B-RELA
In short: as §1

WPMY1-ACTB-RAB5A = tested on: WPMY1-ACTB-RAB5A
In short: as §1

WPMY1-CANX-COX4 = tested on: WPMY1-CANX-COX4
In short: as §1

WPMY1-GM130-SQSTM1 = tested on: WPMY1-GM130-SQSTM1
In short: as §1

WPMY1-TP53BP1-CLTA = tested on: WPMY1-TP53BP1-CLTA
In short: as §1

WPMY1-TUBA1B-RELA = tested on: WPMY1-TUBA1B-RELA
In short: as §1

Measured: phenotypically active

O=C(Nc1cccc(Br)c1)c1cccc(S(=O)(=O)N2CCCCCC2)c1
inactive: A549-ACTB-RAB5A 0 | A549-CANX-COX4 0 | A549-GM130-SQSTM1 0 | A549-TP53BP1-CLTA 0 | A549-TUBA1B-RELA 0 | HepG2-ACTB-RAB5A 0 | HepG2-CANX-COX4 0 | HepG2-GM130-SQSTM1 0 | HepG2-TP53BP1-CLTA 0 | HepG2-TUBA1B-RELA 0 | WPMY1-ACTB-RAB5A 0 | WPMY1-CANX-COX4 0 | WPMY1-GM130-SQSTM1 0 | WPMY1-TP53BP1-CLTA 0 | WPMY1-TUBA1B-RELA 0

COc1cc2ncnc(Oc3cccc(NC(=O)Nc4cc(C(C)(C)C(F)(F)F)on4)c3)c2cc1OC
inactive: A549-ACTB-RAB5A 0 | A549-CANX-COX4 0 | A549-GM130-SQSTM1 0 | A549-TP53BP1-CLTA 0 | A549-TUBA1B-RELA 0 | HepG2-ACTB-RAB5A 0 | HepG2-CANX-COX4 0 | HepG2-GM130-SQSTM1 0 | HepG2-TP53BP1-CLTA 0 | HepG2-TUBA1B-RELA 0 | WPMY1-ACTB-RAB5A 0 | WPMY1-CANX-COX4 0 | WPMY1-GM130-SQSTM1 0 | WPMY1-TP53BP1-CLTA 0 | WPMY1-TUBA1B-RELA 0

COC(=O)c1ccc(N2CCN(C)CC2)c(NC(=O)c2cccc(OC)c2)c1
inactive: A549-ACTB-RAB5A 0 | A549-CANX-COX4 0 | A549-GM130-SQSTM1 0 | A549-TP53BP1-CLTA 0 | A549-TUBA1B-RELA 0 | HepG2-ACTB-RAB5A 0 | HepG2-CANX-COX4 0 | HepG2-GM130-SQSTM1 0 | HepG2-TP53BP1-CLTA 0 | HepG2-TUBA1B-RELA 0 | WPMY1-ACTB-RAB5A 0 | WPMY1-CANX-COX4 0 | WPMY1-GM130-SQSTM1 0 | WPMY1-TP53BP1-CLTA 0 | WPMY1-TUBA1B-RELA 0

CCCCCOC(=O)Nc1nc(=O)n([C@@H]2O[C@H](C)[C@@H](O)[C@H]2O)cc1F [capecitabine]
inactive: A549-ACTB-RAB5A 0 | A549-CANX-COX4 0 | A549-GM130-SQSTM1 0 | A549-TP53BP1-CLTA 0 | A549-TUBA1B-RELA 0 | HepG2-ACTB-RAB5A 0 | HepG2-CANX-COX4 0 | HepG2-GM130-SQSTM1 0 | HepG2-TP53BP1-CLTA 0 | HepG2-TUBA1B-RELA 0 | WPMY1-ACTB-RAB5A 0 | WPMY1-CANX-COX4 0 | WPMY1-GM130-SQSTM1 0 | WPMY1-TP53BP1-CLTA 0 | WPMY1-TUBA1B-RELA 0

O=S(=O)(N[C@H](CO)C(C(F)(F)F)C(F)(F)F)c1ccc(Cl)s1 [begacestat]
inactive: A549-ACTB-RAB5A 0 | A549-CANX-COX4 0 | A549-GM130-SQSTM1 0 | A549-TP53BP1-CLTA 0 | A549-TUBA1B-RELA 0 | HepG2-ACTB-RAB5A 0 | HepG2-CANX-COX4 0 | HepG2-GM130-SQSTM1 0 | HepG2-TP53BP1-CLTA 0 | HepG2-TUBA1B-RELA 0 | WPMY1-ACTB-RAB5A 0 | WPMY1-CANX-COX4 0 | WPMY1-GM130-SQSTM1 0 | WPMY1-TP53BP1-CLTA 0 | WPMY1-TUBA1B-RELA 0

O=C1c2ccccc2C(Cc2ccncc2)(Cc2ccncc2)c2ccccc21
inactive: A549-ACTB-RAB5A 0 | A549-CANX-COX4 0 | A549-GM130-SQSTM1 0 | A549-TP53BP1-CLTA 0 | A549-TUBA1B-RELA 0 | HepG2-ACTB-RAB5A 0 | HepG2-CANX-COX4 0 | HepG2-GM130-SQSTM1 0 | HepG2-TP53BP1-CLTA 0 | HepG2-TUBA1B-RELA 0 | WPMY1-ACTB-RAB5A 0 | WPMY1-CANX-COX4 0 | WPMY1-GM130-SQSTM1 0 | WPMY1-TP53BP1-CLTA 0 | WPMY1-TUBA1B-RELA 0

O=C(O)c1cc(/N=N/c2ccc(O)c(C(=O)O)c2)ccc1O [olsalazine]
inactive: A549-ACTB-RAB5A 0 | A549-CANX-COX4 0 | A549-GM130-SQSTM1 0 | A549-TP53BP1-CLTA 0 | A549-TUBA1B-RELA 0 | HepG2-ACTB-RAB5A 0 | HepG2-CANX-COX4 0 | HepG2-GM130-SQSTM1 0 | HepG2-TP53BP1-CLTA 0 | HepG2-TUBA1B-RELA 0 | WPMY1-ACTB-RAB5A 0 | WPMY1-CANX-COX4 0 | WPMY1-GM130-SQSTM1 0 | WPMY1-TP53BP1-CLTA 0 | WPMY1-TUBA1B-RELA 0

COC(=O)c1c(C)cc(OC(=O)c2c(C)cc(O)c(C=O)c2O)c(C)c1O [Atranorin]
inactive: A549-ACTB-RAB5A 0 | A549-CANX-COX4 0 | A549-GM130-SQSTM1 0 | A549-TP53BP1-CLTA 0 | A549-TUBA1B-RELA 0 | HepG2-ACTB-RAB5A 0 | HepG2-CANX-COX4 0 | HepG2-GM130-SQSTM1 0 | HepG2-TP53BP1-CLTA 0 | HepG2-TUBA1B-RELA 0 | WPMY1-ACTB-RAB5A 0 | WPMY1-CANX-COX4 0 | WPMY1-GM130-SQSTM1 0 | WPMY1-TP53BP1-CLTA 0 | WPMY1-TUBA1B-RELA 0

Cc1ccc(-c2cc(C(F)(F)F)nn2-c2ccc(S(N)(=O)=O)cc2)cc1 [celecoxib]
inactive: A549-ACTB-RAB5A 0 | A549-CANX-COX4 0 | A549-GM130-SQSTM1 0 | A549-TP53BP1-CLTA 0 | A549-TUBA1B-RELA 0 | HepG2-ACTB-RAB5A 0 | HepG2-CANX-COX4 0 | HepG2-GM130-SQSTM1 0 | HepG2-TP53BP1-CLTA 0 | HepG2-TUBA1B-RELA 0 | WPMY1-ACTB-RAB5A 0 | WPMY1-CANX-COX4 0 | WPMY1-GM130-SQSTM1 0 | WPMY1-TP53BP1-CLTA 0 | WPMY1-TUBA1B-RELA 0

O=C(Nc1c(Cl)cncc1Cl)c1ccc(OC(F)F)c(OCC2CC2)c1 [roflumilast]
inactive: A549-ACTB-RAB5A 0 | A549-CANX-COX4 0 | A549-GM130-SQSTM1 0 | A549-TP53BP1-CLTA 0 | A549-TUBA1B-RELA 0 | HepG2-ACTB-RAB5A 0 | HepG2-CANX-COX4 0 | HepG2-GM130-SQSTM1 0 | HepG2-TP53BP1-CLTA 0 | HepG2-TUBA1B-RELA 0 | WPMY1-ACTB-RAB5A 0 | WPMY1-CANX-COX4 0 | WPMY1-GM130-SQSTM1 0 | WPMY1-TP53BP1-CLTA 0 | WPMY1-TUBA1B-RELA 0

COC1=C(O)C(=O)c2ccccc2C1=O [2-hydroxy-3-methoxy-naphtoquinone]
inactive: A549-ACTB-RAB5A 0 | A549-CANX-COX4 0 | A549-GM130-SQSTM1 0 | A549-TP53BP1-CLTA 0 | A549-TUBA1B-RELA 0 | HepG2-ACTB-RAB5A 0 | HepG2-CANX-COX4 0 | HepG2-GM130-SQSTM1 0 | HepG2-TP53BP1-CLTA 0 | HepG2-TUBA1B-RELA 0 | WPMY1-ACTB-RAB5A 0 | WPMY1-CANX-COX4 0 | WPMY1-GM130-SQSTM1 0 | WPMY1-TP53BP1-CLTA 0 | WPMY1-TUBA1B-RELA 0
